From PubChem BioAssay
Giardia kill: kills Giardia lamblia; Giardia lamblia trophozoite viability; activity change, % at 7.66 µM, hits read low; 340,000 compounds, 0.15% hits; AID 540267; in the data active = activity change below about -80%; inconclusive = between about -30% and that limit;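 also: parasites exposed to compound for two days anaerobically before the ATP read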
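Killing of trophozoites was scored by loss of ATP luminescence after a 48 hrs anaerobic exposure to compounds at 37 deg C, using 100 cells per well.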
ELG1 DNA repair: ELG1-dependent DNA repair inhibition | HEK293T ELG1-luciferase reporter, luminescence, 16 h; DNA damage induced by 5-fluorouridine | Potency, µM (top dose mostly 46.1 µM), inactives show at the highest dose activity change, negative = inhibition, most hits filed as inhibitors | 330,000 compounds, 2.3% hits; also: potency is read from the fitted curve at half-maximal effect; nearly all actives have a fitted effect of over 55% in size
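Cells (2,000 per well) received 5-fluorouridine plus test compound or DMSO and were incubated 16 hr at 37 °C, 5% CO2. Luciferase activity was read by luminescence 30 min after ONE-Glo addition; signal suppression marked inhibition of damage-induced ELG1 function.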
TDP1 block: TDP1 (human) enzyme inhibition. recombinant TDP1, AlphaScreen DNA substrate cleavage. Potency, µM (doses to about 130 µM), for the others: top-dose activity change, negative = inhibition, hits mostly inhibitors. 350,000 compounds, 0.28% hits; also: potency is read from the fitted curve at half-maximal effect; nearly all actives have a fitted effect of over 40% in size
Target sequence (Q9NUW8 whole entry, looked up): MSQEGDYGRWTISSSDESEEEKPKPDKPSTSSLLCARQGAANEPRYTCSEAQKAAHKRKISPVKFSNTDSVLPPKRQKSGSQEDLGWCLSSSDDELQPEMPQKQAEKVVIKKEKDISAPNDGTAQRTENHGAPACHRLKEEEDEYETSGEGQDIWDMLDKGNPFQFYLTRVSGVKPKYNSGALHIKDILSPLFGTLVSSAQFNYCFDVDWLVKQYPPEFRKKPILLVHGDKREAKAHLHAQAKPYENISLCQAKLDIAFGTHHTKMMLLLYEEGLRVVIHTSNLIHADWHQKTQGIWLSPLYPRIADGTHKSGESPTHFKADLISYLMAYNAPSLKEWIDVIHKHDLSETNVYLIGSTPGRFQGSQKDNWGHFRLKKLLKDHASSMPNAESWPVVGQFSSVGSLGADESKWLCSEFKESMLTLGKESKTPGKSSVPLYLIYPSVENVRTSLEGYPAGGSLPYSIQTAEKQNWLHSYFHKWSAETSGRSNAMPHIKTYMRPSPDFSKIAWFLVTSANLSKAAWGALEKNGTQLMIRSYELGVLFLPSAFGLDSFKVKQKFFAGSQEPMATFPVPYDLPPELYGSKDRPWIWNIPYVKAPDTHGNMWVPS
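Here, a 5' biotin and 3' phosphotyrosine-FITC DNA oligonucleotide reports Tdp1 activity: intact substrate bridges AlphaScreen beads, while cleavage leaves a 3' phosphate and drops signal. All incubations at room temperature.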
IL-1B inflam inh: inhibitors of inflammasome signaling (IL-1 beta secretion). THP-1 LPS/ATP IL-1B secretion, AlphaLISA, 16 h; hits give low values. activity change, % at 57.5 µM. 360,000 compounds, 4.7% hits. AID 743279; in the data active = activity change below about -50%; inconclusive = mostly about -30% to -49%
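THP-1 cells pretreated 1 hr with compounds (up to 57.5 uM final), then stimulated with LPS (250 ng/mL final) plus ATP (1.25 mM final); secreted IL-1B measured by AlphaLISA after 16 hr, decreased signal indicating inhibition.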
DT40 TDP1 no CPT: qHTS for Inhibitors of human tyrosyl-DNA phosphodiesterase 1 (TDP1): qHTS in cells in absence of CPT | Potency, µM (doses to about 46.2 µM), without a hit: at the highest dose activity change, negative = growth inhibition, actives largely listed as inhibitors | DT40 Tdp1-/- hTDP1 cells, no CPT, ATP luminescence, 48 h | 420,000 compounds, 15% hits | AID 686978, 2013; also: potency is read from the fitted curve at half-maximal effect; nearly all actives have a fitted effect of over 55% in size
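Readout: luminescence from CellTiter-Glo after 30 min in the dark at RT. Cells: DT40 Tdp1-/- with stable hTDP1, 400/well. Exposure: compounds alone, ≥48 hr, 37 °C.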
DT40 TDP1 CPT: growth inhibition of DT40 Tdp1-/-;hTDP1 cells with camptothecin (screen for TDP1 inhibitors). chicken DT40 Tdp1-/-;hTDP1 cells + 20 nM CPT, ATP luminescence, 48 h. Potency, µM (highest dose often 46.2 µM), without a hit: top-dose activity change, negative = growth inhibition, actives largely listed as inhibitors. 420,000 compounds, 12% hits; also: potency is read from the fitted curve at half-maximal effect; nearly all actives have a fitted effect of over 55% in size
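Chicken DT40 Tdp1-/- cells complemented with human TDP1, 400 cells/well, exposed to compounds plus 20 nM camptothecin for at least 48 h at 37 C; viability read as ATP content by CellTiter-Glo luminescence.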
Active calls of the source: *; i = inactive; u = inconclusive; x = no result shown; [ ] = remark or other dose. This is a sample that favours compounds with a hit; in the whole collection about 19% have one here. Unless noted, calls follow the shape of the dose curve; as a rule, active = well fitted curve in the direction sought with a large enough effect; inconclusive = small, poorly fitted or top-dose-only effect, or another doubt; inactive = no such curve, though single readings can be large; an effect the other way counts as inactive or inconclusive. % is scaled to controls: 0 for no effect and ±100 for the full control effect.

SMILES	Giardia kill	ELG1 DNA repair	TDP1 block	IL-1B inflam inh	DT40 TDP1 no CPT	DT40 TDP1 CPT
Cc1cc(C)cc(NC(=O)CSc2cc(C(=O)c3nccn3C)c3ccccc3n2)c1	5	-6%	4%	4	u	u
CCOc1ccc(NC(=O)CN(c2ccc(OC)cc2)S(=O)(=O)c2cccs2)cc1	5	u	0%[56.1 µM]	2	-1%	4%
COC(=O)c1cc(=O)n(Cc2cccs2)c(=Nc2ccccc2)s1	-4	u	8%	-1	-27%	-12%
Cc1ccc(NC(=S)c2nc3ccccc3[nH]2)cc1	u	u	13%	-6	10µM*	13µM*
O=C(CSc1cccc[n+]1[O-])Nc1ccccc1C(F)(F)F	16	7%	-1%	6	-6%	-6%
Cc1ccc(Nc2nc(N)nc(CSC(=S)N3CCOCC3)n2)cc1	-7	u	0%	u	u	-4%
O=C(Oc1cccc2cccnc12)c1cccc([N+](=O)[O-])c1	-3	11%	-1%	-99*	0.73µM*	0.92µM*
CCn1c(=NC(=O)c2ccc(S(=O)(=O)N3CCCC3)cc2)sc2cc(Br)ccc21	x	x	-1%	x	-24%	u
Cc1ccc(-c2cccc(-c3cc(=O)oc4ccc(C(C)(C)C)cc34)c2)cc1	3	6%	0%[56.1 µM]	34	23µM*	u
Cc1ccc(-n2c(SCC(=O)Nc3ccc4c(c3)OCCO4)nc3c([nH]c4ccccc43)c2=O)cc1	x	x	9%	x	u	u
CCN(CC)CCCNC(=O)c1ccc2c(Cl)c3c(nc2c1)CCCC3	27	0%	0%	x	16µM*	26µM*
Brc1cc2c(cc1CSc1ncccn1)OCO2	3	u	6%	-3	u	14%
COC(=O)COc1ccc(C2C(C(=O)OC)=C(C)NC3=C2C(=O)c2ccccc23)cc1OC (centres undefined)	x	x	x	x	0%	8%
CCC(C)(C)C1CCc2[nH]nc(C(=O)NC3CCCCC3)c2C1 (centres undefined)	-29	u	-4%	13	u	12µM*
O=C(CSc1ccc2ccccc2n1)N1CCC(c2noc3ccc(F)cc23)CC1	5	u	0%	u	12µM*	16µM*
COc1ccc(-c2cc(C(F)(F)F)n3nc(C)c(-c4ccccc4)c3n2)cc1OC	x	x	-1%	x	-25%	-13%
O=C(Nc1ccccc1)c1cccnc1NCCc1ccccc1	-20	2%	x	-8	16µM*	u
CCOC(=O)Cn1c(=O)c2c(nc(Br)n2Cc2ccc(Cl)cc2)n(C)c1=O	0	u	7%	18	9.2µM*	13µM*
O=C(NCCCN1CCCC1)c1ccc2c(Cl)c3c(nc2c1)CCCC3	4	-2%	0%	x	15µM*	u
Cc1ccc2c(c1)-c1[nH]c(=S)ncc1CS2	-14	5%	x	-1	18µM*	u
COc1ccc(C(=O)CCC(=O)N2CCN(c3cc(C)ccc3C)CC2)cc1	0	-3%	6%	u	u	16µM*
Cc1cccc2nc(CSc3nnc4ccccn34)cn12	-12	x	3%	14	1%	-5%
CC1C(=O)N2CCCc3cc(S(=O)(=O)N4CCN(c5ccc(F)cc5)CC4)cc1c32 (centres undefined)	25	4%	2%	34	-12%	-12%
COc1cc([C@@H]2c3cc4c(cc3C(O[C@@H]3O[C@@H]5COC(c6cccs6)O[C@H]5[C@H](O)[C@H]3O)C3COC(=O)[C@@H]32)OCO4)cc(OC)c1O (some centres undefined)	x	x	x	x	0.013µM*	0.012µM*
CN(C)/C=C/C(=O)c1ccc(-c2ccc(Cl)cc2Cl)o1	-24	u	-4%	u	-13%	2%
